Laboratory results taken from PubChem BioAssay (EPA / NIEHS).
Results filed as inconclusive are left out. Activity calls are given as the source filed them. The calls were made as follows, unless noted: active = hit-call score of the fitted dose curve at least 0.9, where 1 is the maximum; inactive = score below 0.9.

Tests used:
[1] = biological target: Nuclear respiratory factor 1 (Homo sapiens) (UniProt Q16656); assay: ATG_NRF1_CIS: Attagene CIS-FACTORIAL HepG2 Assay for human Nuclear Respiratory Factor 1 (NRF1) Orphan Gene (AID 2282987); conditions: HepG2 NRF1 cis-element reporter, Attagene multiplex; actives raise or lower the signal
Sequence of Nuclear respiratory factor 1 (Homo sapiens) (Q16656 whole entry, looked up): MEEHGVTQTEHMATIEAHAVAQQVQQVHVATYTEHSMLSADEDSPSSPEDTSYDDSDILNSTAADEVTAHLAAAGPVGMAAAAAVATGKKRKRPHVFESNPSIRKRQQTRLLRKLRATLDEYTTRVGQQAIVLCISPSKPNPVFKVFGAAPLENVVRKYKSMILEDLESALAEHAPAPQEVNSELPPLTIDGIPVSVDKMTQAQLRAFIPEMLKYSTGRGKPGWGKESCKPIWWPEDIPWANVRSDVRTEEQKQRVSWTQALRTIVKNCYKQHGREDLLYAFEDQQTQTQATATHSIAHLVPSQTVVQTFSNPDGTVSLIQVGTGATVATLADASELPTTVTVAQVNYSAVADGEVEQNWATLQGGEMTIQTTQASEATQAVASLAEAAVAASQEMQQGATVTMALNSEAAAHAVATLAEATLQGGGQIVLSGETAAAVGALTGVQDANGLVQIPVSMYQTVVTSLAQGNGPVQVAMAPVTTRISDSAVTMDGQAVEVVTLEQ
Method in brief: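 Using DMSO as baseline, gain- or loss-of-signal was fitted for reporter mRNA levels in HepG2 cells transiently transfected with cis-regulated reporter units. Samples were taken 24 h after dosing and read by RT-PCR with capillary electrophoresis.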

[2] = biological target: Myc proto-oncogene protein (Homo sapiens) (UniProt P01106); assay: ATG_Myc_CIS: Attagene CIS-FACTORIAL HepG2 Assay for human Myelocytomatosis (Myc) Proto-Oncogene Transcription Factor (AID 2282990); conditions: HepG2, Attagene cis-reporter transcription factor activity; actives raise or lower the signal
Sequence of Myc proto-oncogene protein (Homo sapiens) (P01106 whole entry, looked up, the tested form may be a part): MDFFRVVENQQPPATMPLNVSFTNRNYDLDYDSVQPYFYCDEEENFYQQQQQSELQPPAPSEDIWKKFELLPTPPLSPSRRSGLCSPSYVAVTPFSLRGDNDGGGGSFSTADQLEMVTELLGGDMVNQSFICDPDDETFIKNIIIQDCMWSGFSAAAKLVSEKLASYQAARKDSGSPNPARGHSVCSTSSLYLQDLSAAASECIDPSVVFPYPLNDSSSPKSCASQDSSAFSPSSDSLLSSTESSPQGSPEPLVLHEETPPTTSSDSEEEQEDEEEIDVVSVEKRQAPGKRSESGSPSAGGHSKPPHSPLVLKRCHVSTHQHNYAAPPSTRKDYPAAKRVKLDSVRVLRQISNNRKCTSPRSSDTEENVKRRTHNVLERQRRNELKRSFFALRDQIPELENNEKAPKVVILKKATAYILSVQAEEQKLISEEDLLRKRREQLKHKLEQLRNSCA
Method in brief: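 After 24 h chemical treatment of HepG2 cells carrying multiplexed cis-regulated reporter constructs, reporter transcripts quantified by RT-PCR and capillary electrophoresis of fluorescent fragments. Gain or loss fitted against DMSO baseline.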

[3] = ATG_NF_kB_CIS: Attagene CIS-FACTORIAL HepG2 Assay for human Nuclear Factor Kappa B (NF-kB) (AID 2282991); conditions: HepG2 Attagene cis-factorial NF-kB reporter mRNA; actives raise or lower the signal
Method in brief: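 Endpoint from a 52-component multiplexed HepG2 reporter panel: cis-regulated transcription units transiently transfected, 24 h dosing, reporter mRNA quantified by RT-PCR and capillary electrophoresis, scored as increase or decrease against DMSO.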

[4] = ATG_NRF2_ARE_CIS: Attagene CIS-FACTORIAL HepG2 Assay for human Nuclear Factor Erythroid 2 Related Factor 2 (NFR2) response to Antioxidant Response Elements (ARE) (AID 2282992); conditions: HepG2 Attagene ARE/NRF2 reporter, transcription factor activity; actives raise or lower the signal;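 as to AC50: reporter mRNA level measured by RT-PCR and capillary electrophoresis fluorescence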
Method in brief: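 Transient MRTU transfection of HepG2; 24 h compound exposure; TriZol RNA, RT with oligo(dT), PCR, 6-FAM primer extension, HpaI cut, CE. Bidirectional fit vs DMSO.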

[5] = ATG_Oct_MLP_CIS: Attagene CIS-FACTORIAL HepG2 Assay for human Octamer-Binding Transcription Factor (Oct) (AID 2282993); conditions: HepG2 Attagene cis-factorial Oct reporter, mRNA; actives raise or lower the signal
Method in brief: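 Using HepG2 cells bearing transfected cis-reporter constructs, mRNA induction was read after 24 h by fluorescent RT-PCR and capillary electrophoresis, with DMSO defining baseline for gain- or loss-of-signal fits.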

[6] = biological target: Cellular tumor antigen p53 (Homo sapiens) (UniProt P04637); assay: ATG_p53_CIS: Attagene CIS-FACTORIAL HepG2 Assay for human p53 Transcription Factor (AID 2282994); conditions: HepG2 p53 cis-element reporter, Attagene mRNA; actives raise or lower the signal
Sequence of Cellular tumor antigen p53 (Homo sapiens) (P04637 whole entry, looked up): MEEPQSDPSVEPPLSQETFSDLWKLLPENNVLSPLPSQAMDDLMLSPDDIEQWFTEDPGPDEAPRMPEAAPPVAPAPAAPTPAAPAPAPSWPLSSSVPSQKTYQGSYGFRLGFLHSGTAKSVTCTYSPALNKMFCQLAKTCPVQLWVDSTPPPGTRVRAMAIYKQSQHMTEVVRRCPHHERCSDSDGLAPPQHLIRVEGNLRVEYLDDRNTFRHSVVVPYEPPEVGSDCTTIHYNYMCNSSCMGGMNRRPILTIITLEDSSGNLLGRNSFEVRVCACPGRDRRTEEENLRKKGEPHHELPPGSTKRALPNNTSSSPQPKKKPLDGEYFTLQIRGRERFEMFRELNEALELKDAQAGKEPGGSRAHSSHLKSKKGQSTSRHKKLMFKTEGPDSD
Method in brief: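 HepG2, transient MRTU transfection (cis promoter elements, endogenous TFs); 24 h dosing; RNA isolation, RT-PCR, 6-FAM primer extension, HpaI digest, CE fluorescence; bidirectional fit vs DMSO.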

[7] = BSK_3C_TissueFactor: BioMAP Diversity Plus: 3C Assay for Tissue Factor Biomarker Activity (AID 2282997); conditions: BioMAP 3C HUVEC, tissue factor biomarker readout; actives raise or lower the signal
Method in brief: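 Dosing of human umbilical vein endothelial cells preceded a 24 h incubation. Tissue Factor was then read by ELISA, with increases and decreases both scored relative to DMSO controls.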

[8] = BSK_3C_uPAR: BioMAP Diversity Plus: 3C Assay for Urokinase-type plasminogen activator receptor (uPAR) Biomarker Activity (AID 2282998); conditions: BioMAP 3C HUVEC, uPAR biomarker ELISA; actives raise or lower the signal
Method in brief: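 In this endothelial cell-based assay, human umbilical vein primary cells were treated with chemicals and harvested at 24 h. uPAR was quantified using ELISA, with gains or losses fitted relative to DMSO controls.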

[9] = BSK_3C_VCAM1: BioMAP Diversity Plus: 3C Assay for Vascular cell adhesion molecule 1 (VCAM1) Biomarker Activity (AID 2282999); conditions: BioMAP 3C HUVEC, VCAM1 ELISA, cytokine-stimulated; actives raise or lower the signal
Method in brief: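 Endothelial cells from human umbilical vein are treated with test chemical. At 24 h, VCAM-1 is measured by ELISA, and responses in either direction are fitted relative to DMSO.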

[10] = BSK_4H_Eotaxin3: BioMAP Diversity Plus: 4H Assay for Eotaxin 3 Biomarker Activity (AID 2283000); conditions: primary human endothelial cells (HUVEC); actives raise or lower the signal;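 also: CCL26 protein level quantified by ELISA in parallel with SRB cytotoxicity check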
Method in brief: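 Human umbilical vein endothelial cells (BSK_4H system) dosed with test chemical; Eotaxin-3 (CCL26) measured by ELISA 24 h after dosing. Bidirectional curve fitting relative to DMSO negative control as baseline.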

[11] = biological target: human Peroxisome Proliferator-activated Receptor alpha (PPARa), PPARA (gene 5465) (UniProt Q07869); assay: ATG_PPARa_TRANS: Attagene TRANS-FACTORIAL HepG2 Assay for human Peroxisome Proliferator-activated Receptor alpha (PPARa) (AID 2283001; active = hit-call score of the fitted dose curve at least 0.9, where 1 is the maximum)
Sequence of human Peroxisome Proliferator-activated Receptor alpha (PPARa), PPARA (gene 5465) (Q07869 whole entry, looked up, the tested form may be a part): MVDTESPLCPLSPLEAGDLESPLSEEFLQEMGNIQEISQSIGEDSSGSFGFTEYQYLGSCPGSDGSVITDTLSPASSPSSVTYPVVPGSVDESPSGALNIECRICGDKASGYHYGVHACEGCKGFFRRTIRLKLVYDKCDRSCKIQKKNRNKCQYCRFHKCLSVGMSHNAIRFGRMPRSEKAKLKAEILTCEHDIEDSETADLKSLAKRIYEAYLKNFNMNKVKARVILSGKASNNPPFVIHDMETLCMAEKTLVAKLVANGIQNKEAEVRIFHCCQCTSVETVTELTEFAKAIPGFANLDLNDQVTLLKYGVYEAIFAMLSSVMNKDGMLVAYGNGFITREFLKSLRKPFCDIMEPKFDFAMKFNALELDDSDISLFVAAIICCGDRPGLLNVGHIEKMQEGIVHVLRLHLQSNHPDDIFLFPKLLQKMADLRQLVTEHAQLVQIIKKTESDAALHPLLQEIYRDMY
Method in brief: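 Read-out is fluorescence of reporter cDNA fragments resolved by capillary electrophoresis after RT-PCR. Human HepG2 liver cells carried transfected PPARa-Gal4 chimera and GAL4-UAS reporter units, treated 24 h; activity scored as increase over DMSO.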

[12] = biological target: human Peroxisome Proliferator-activated Receptor delta (PPARd), PPARD (gene 5467) (UniProt Q03181); assay: ATG_PPARd_TRANS: Attagene TRANS-FACTORIAL HepG2 Assay for human Peroxisome Proliferator-activated Receptor delta (PPARd) (AID 2283002; active = hit-call score of the fitted dose curve at least 0.9, where 1 is the maximum)
Sequence of human Peroxisome Proliferator-activated Receptor delta (PPARd), PPARD (gene 5467) (Q03181 whole entry, looked up, the tested form may be a part): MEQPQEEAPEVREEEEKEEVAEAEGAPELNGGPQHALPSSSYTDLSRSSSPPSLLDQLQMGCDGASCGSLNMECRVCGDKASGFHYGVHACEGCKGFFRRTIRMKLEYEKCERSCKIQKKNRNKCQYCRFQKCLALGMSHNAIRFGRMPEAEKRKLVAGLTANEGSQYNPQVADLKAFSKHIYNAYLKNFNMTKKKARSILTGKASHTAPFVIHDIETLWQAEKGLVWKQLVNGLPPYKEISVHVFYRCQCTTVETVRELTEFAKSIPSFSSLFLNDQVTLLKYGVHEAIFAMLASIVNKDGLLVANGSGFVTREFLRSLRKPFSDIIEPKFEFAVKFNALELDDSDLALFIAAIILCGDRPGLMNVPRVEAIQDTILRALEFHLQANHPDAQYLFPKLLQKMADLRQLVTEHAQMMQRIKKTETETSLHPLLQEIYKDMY
Method in brief: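 Read-out is induced reporter mRNA, quantified by RT-PCR with fluorescent labelling and capillary electrophoresis after 24 h dosing. Cells are HepG2 transiently carrying multiple GAL4-UAS reporter units driven by exogenous NR-GAL4 chimeras; DMSO serves as baseline.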

[13] = BSK_3C_Proliferation: Cell Proliferation Assessment in the BioMAP Diversity Plus: 3C Assay (AID 2283006); conditions: primary human endothelial cells (HUVEC)
Method in brief: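 Subconfluent HUVEC (3C system) cultured with chemical; relative cell number read at 48 h by sulforhodamine B total-protein staining (0.1% SRB after 10% TCA fixation, 560 nm). Bidirectional fit relative to DMSO.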

[14] = biological target: Nuclear receptor subfamily 1 group I member 2 (Homo sapiens) (UniProt O75469); assay: ATG_PXR_TRANS: Attagene TRANS-FACTORIAL HepG2 Assay for human Pregnane X Receptor (PXR) (AID 2283008; active = hit-call score of the fitted dose curve at least 0.9, where 1 is the maximum)
Sequence of Nuclear receptor subfamily 1 group I member 2 (Homo sapiens) (O75469 whole entry, looked up, the tested form may be a part): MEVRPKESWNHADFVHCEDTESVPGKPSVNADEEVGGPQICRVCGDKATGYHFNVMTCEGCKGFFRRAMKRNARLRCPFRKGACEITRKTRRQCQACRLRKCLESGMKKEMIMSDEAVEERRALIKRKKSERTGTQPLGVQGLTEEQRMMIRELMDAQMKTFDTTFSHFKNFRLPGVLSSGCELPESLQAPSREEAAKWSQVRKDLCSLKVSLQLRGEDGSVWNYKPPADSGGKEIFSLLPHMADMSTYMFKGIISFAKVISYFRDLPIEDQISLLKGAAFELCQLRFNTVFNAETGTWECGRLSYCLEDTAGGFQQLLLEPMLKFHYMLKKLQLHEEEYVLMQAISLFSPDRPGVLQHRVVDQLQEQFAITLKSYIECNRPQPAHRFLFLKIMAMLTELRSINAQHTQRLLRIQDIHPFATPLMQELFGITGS
Method in brief: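 Read-out is fluorescence of labelled reporter cDNA fragments separated by capillary electrophoresis after RT-PCR and HpaI digestion. Source: HepG2 cells carrying PXR-GAL4/UAS reporter constructs, treated 24 h; activity fitted upward relative to DMSO.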

[15] = biological target: Peroxisome proliferator-activated receptor gamma (Homo sapiens) (UniProt P37231); assay: ATG_PPARg_TRANS: Attagene TRANS-FACTORIAL HepG2 Assay for human Peroxisome Proliferator-activated Receptor-gamma (PPARg) (AID 2283007; active = hit-call score of the fitted dose curve at least 0.9, where 1 is the maximum)
Sequence of Peroxisome proliferator-activated receptor gamma (Homo sapiens) (P37231 whole entry, looked up, the tested form may be a part): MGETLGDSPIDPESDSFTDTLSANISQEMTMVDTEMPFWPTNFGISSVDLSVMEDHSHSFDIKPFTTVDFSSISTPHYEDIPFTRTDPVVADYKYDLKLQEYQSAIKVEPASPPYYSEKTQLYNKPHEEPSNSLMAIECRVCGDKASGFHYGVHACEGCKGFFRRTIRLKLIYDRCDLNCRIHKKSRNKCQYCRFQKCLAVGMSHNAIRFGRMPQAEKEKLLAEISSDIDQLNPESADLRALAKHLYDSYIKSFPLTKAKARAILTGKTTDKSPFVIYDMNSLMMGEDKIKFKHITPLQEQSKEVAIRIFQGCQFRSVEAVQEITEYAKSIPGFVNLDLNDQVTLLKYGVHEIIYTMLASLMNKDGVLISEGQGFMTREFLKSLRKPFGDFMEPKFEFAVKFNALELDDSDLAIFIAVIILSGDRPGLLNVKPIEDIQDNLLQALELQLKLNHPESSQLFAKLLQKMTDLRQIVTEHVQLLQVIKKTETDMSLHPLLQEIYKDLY
Method in brief: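 Endpoint reflects upward reporter mRNA change versus DMSO controls. Setup: transiently transfected HepG2, GAL4-UAS reporters driven by chimeric NR-Gal4, 24 h incubation, RT-PCR with capillary electrophoresis read-out.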

[16] = biological target: human Retinoic Acid Receptor beta (RARb), RARB (gene 5915) (UniProt P10826); assay: ATG_RARb_TRANS: Attagene TRANS-FACTORIAL HepG2 Assay for human Retinoic Acid Receptor beta (AID 2283004; active = hit-call score of the fitted dose curve at least 0.9, where 1 is the maximum)
Sequence of human Retinoic Acid Receptor beta (RARb), RARB (gene 5915) (P10826 whole entry, looked up, the tested form may be a part): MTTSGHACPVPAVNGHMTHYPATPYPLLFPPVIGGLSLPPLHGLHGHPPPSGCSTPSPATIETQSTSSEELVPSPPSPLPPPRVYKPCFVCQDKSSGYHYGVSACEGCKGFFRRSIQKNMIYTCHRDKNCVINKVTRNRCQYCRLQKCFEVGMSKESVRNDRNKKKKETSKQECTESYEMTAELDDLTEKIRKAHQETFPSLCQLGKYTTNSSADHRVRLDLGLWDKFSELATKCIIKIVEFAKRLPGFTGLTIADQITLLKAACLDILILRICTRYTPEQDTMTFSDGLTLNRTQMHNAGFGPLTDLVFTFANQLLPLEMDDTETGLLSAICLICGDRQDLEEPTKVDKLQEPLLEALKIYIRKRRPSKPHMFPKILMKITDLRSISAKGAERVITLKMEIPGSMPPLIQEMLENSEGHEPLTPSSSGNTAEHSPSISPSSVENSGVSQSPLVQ
Method in brief: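 Induction of reporter mRNA from a chimeric RARb-Gal4 construct was measured by RT-PCR, FAM labelling, HpaI digestion and capillary electrophoresis. Measurements followed 24 h compound treatment of transiently transfected human HepG2 liver cells, with DMSO as baseline.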

[17] = biological target: Retinoic acid receptor alpha (Homo sapiens) (UniProt P10276); assay: ATG_RARa_TRANS: Attagene TRANS-FACTORIAL HepG2 Assay for human Retinoic Acid Receptor alpha (RARa) (AID 2283005; active = hit-call score of the fitted dose curve at least 0.9, where 1 is the maximum)
Sequence of Retinoic acid receptor alpha (Homo sapiens) (P10276 whole entry, looked up, the tested form may be a part): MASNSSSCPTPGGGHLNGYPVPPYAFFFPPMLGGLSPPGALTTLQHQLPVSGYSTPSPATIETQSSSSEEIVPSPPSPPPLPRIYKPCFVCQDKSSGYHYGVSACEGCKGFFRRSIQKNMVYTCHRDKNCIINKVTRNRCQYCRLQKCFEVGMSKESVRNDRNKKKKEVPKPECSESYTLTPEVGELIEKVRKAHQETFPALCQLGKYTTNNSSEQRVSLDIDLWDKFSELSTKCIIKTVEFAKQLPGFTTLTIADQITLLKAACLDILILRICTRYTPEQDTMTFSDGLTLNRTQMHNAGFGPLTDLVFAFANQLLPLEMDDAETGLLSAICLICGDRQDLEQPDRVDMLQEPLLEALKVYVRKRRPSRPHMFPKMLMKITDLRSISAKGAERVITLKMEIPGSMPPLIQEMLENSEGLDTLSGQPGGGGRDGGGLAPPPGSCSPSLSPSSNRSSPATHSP
Method in brief: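 Reporter transcripts, measured by RT-PCR with fluorescent labeling and capillary electrophoresis after 24 h dosing, reflect activity of an exogenous human RARa–GAL4 fusion in transiently transfected HepG2. Fitted for increase relative to DMSO.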

[18] = read-out: Intercellular Adhesion Molecule 1 (ICAM1), ICAM1 (gene 3383); assay: BSK_3C_ICAM1: BioMAP Diversity Plus: 3C Assay for Intercellular Adhesion Molecule 1 (ICAM1) Biomarker Activity (AID 2283003); conditions: primary human endothelial cells (HUVEC); actives raise or lower the signal
Method in brief: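 HUVEC primary cells stimulated under 3C conditions; ICAM1 measured by ELISA 24 h after compound dosing. Curves fitted bidirectionally against the DMSO baseline. Overt cytotoxicity checked by SRB staining of parallel cultures.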

[19] = biological target: human Retinoic Acid Receptor gamma (RARg), RARG (gene 5916) (UniProt P13631); assay: ATG_RARg_TRANS: Attagene TRANS-FACTORIAL HepG2 Assay for human Retinoic Acid Receptor gamma (RARg) (AID 2283009; active = hit-call score of the fitted dose curve at least 0.9, where 1 is the maximum)
Sequence of human Retinoic Acid Receptor gamma (RARg), RARG (gene 5916) (P13631 whole entry, looked up, the tested form may be a part): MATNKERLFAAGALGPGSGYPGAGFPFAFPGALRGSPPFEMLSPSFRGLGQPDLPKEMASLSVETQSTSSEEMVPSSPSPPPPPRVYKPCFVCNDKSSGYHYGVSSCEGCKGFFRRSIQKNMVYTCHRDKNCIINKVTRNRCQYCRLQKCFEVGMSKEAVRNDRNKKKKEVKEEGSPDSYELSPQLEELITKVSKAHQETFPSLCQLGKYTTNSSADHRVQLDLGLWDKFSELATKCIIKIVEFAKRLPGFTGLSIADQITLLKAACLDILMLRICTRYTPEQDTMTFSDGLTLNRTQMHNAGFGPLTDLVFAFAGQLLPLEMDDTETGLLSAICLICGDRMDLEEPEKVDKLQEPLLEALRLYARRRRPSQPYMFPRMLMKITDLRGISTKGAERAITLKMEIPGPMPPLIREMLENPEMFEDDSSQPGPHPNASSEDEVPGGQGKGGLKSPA
Method in brief: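 HepG2 transiently transfected with GAL4-UAS reporter units and chimeric NR-Gal4 constructs; 24 h compound exposure. Reporter mRNA quantified by RT-PCR, FAM labeling, HpaI digestion and capillary electrophoresis; gain-of-signal versus DMSO.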

FC(F)(F)C(F)(F)CNCC(F)(F)C(F)(F)F
outcome [1]: inactive
outcome [2]: inactive
outcome [3]: inactive
outcome [4]: inactive
outcome [5]: inactive
outcome [6]: inactive
outcome [7]: inactive
outcome [8]: inactive
outcome [9]: inactive
outcome [10]: inactive
outcome [11]: inactive
outcome [12]: inactive
outcome [13]: inactive
outcome [14]: inactive

Cc1ccc(S(=O)(=O)NCl)cc1
outcome [1]: inactive
outcome [2]: inactive
outcome [4]: inactive
outcome [5]: inactive
outcome [6]: inactive
outcome [11]: inactive
outcome [12]: inactive
outcome [15]: inactive
outcome [14]: inactive

CC(C)(C)c1ccc(OC2CCCCC2O)cc1 (stereo unspecified)
outcome [1]: inactive
outcome [2]: inactive
outcome [3]: inactive
AC50 [4]: 20.5 µM (active)
outcome [5]: inactive
outcome [6]: inactive
outcome [12]: inactive
outcome [16]: inactive
outcome [17]: inactive
AC50 [14]: 2.96 µM (active)

CN(C)Cc1ccccc1O
outcome [1]: inactive
outcome [2]: inactive
outcome [4]: inactive
AC50 [5]: 179 µM (active)
outcome [6]: inactive
outcome [11]: inactive
outcome [12]: inactive
outcome [15]: inactive
outcome [14]: inactive

Nc1ccc(Oc2cccc(Oc3ccc(N)cc3)c2)cc1
AC50 [1]: 76.4 µM (active)
outcome [2]: inactive
outcome [3]: inactive
AC50 [4]: 26.5 µM (active)
AC50 [5]: 24.9 µM (active)
AC50 [6]: 26.7 µM (active)
outcome [11]: inactive
AC50 [15]: 5.29 µM (active)
AC50 [14]: 22.1 µM (active)

O=C(C=Cc1ccccc1)OCC=Cc1ccccc1
outcome [1]: inactive
outcome [2]: inactive
AC50 [4]: 2.64 µM (active)
outcome [5]: inactive
outcome [6]: inactive
outcome [11]: inactive
outcome [12]: inactive
AC50 [15]: 0.641 µM (active)
AC50 [14]: 23.9 µM (active)

C=C(C)C(=O)OCCC(F)(F)C(F)(F)C(F)(F)C(F)(F)C(F)(C(F)(F)F)C(F)(F)F
outcome [1]: inactive
outcome [2]: inactive
outcome [3]: inactive
outcome [4]: inactive
outcome [5]: inactive
outcome [6]: inactive
outcome [7]: inactive
outcome [8]: inactive
outcome [9]: inactive
outcome [10]: inactive
outcome [12]: inactive
outcome [18]: inactive
outcome [17]: inactive
outcome [13]: inactive
outcome [15]: inactive
outcome [14]: inactive

CCN(Cc1cccc(S(=O)(=O)O)c1)c1ccc(C(=C2C=CC(=[N+](CC)Cc3cccc(S(=O)(=O)O)c3)C=C2)c2ccc(O)cc2S(=O)(=O)[O-])cc1
outcome [1]: inactive
outcome [2]: inactive
outcome [3]: inactive
outcome [4]: inactive
outcome [5]: inactive
outcome [11]: inactive
outcome [12]: inactive
outcome [15]: inactive
outcome [14]: inactive

C=CC(F)(F)C(F)(F)C(F)(F)C(F)(F)C(F)(F)C(F)(F)C(F)(F)C(F)(F)C=C
outcome [1]: inactive
outcome [2]: inactive
outcome [3]: inactive
outcome [4]: inactive
outcome [5]: inactive
outcome [6]: inactive
outcome [7]: inactive
outcome [8]: inactive
outcome [9]: inactive
outcome [10]: inactive
outcome [12]: inactive
outcome [18]: inactive
outcome [16]: inactive
outcome [13]: inactive
outcome [15]: inactive

CCCCCCOC(=O)c1ccccc1
outcome [1]: inactive
outcome [2]: inactive
outcome [3]: inactive
outcome [4]: inactive
outcome [5]: inactive
outcome [6]: inactive
outcome [11]: inactive
outcome [12]: inactive

CCCCCC=O
outcome [1]: inactive
outcome [2]: inactive
outcome [4]: inactive
outcome [5]: inactive
outcome [6]: inactive
outcome [11]: inactive
outcome [12]: inactive

FC(F)(F)C(F)(F)C(F)(F)C(F)(F)C(F)(F)C(F)(F)C(F)(F)I
outcome [1]: inactive
outcome [2]: inactive
outcome [3]: inactive
outcome [4]: inactive
outcome [5]: inactive
outcome [6]: inactive
outcome [7]: inactive
outcome [8]: inactive
outcome [9]: inactive
outcome [10]: inactive
outcome [11]: inactive
outcome [12]: inactive
outcome [16]: inactive
outcome [13]: inactive
outcome [15]: inactive

FC(F)(F)C(F)(F)C(F)(F)C(F)(F)C(F)(F)C(F)(F)C(F)(F)C(F)(F)F
outcome [1]: inactive
outcome [2]: inactive
outcome [3]: inactive
outcome [4]: inactive
outcome [5]: inactive
outcome [6]: inactive
outcome [7]: inactive
outcome [8]: inactive
outcome [9]: inactive
outcome [10]: inactive
outcome [11]: inactive
outcome [12]: inactive
outcome [17]: inactive
outcome [13]: inactive
outcome [14]: inactive
outcome [19]: inactive
